# Source: PubChem BioAssay
# Kir21 block – Kir2.1 (mouse) channel inhibition. B-score at 10 µM. AID 1672. P35561. hit rate 0.85% among 310,000. HEK293-Kir2.1, FluxOR thallium flux fluorescence; stronger effect = lower value;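 active = fluorescence ratio B-score at or below minus 3 SD of library scores, with starting-brightness B-score within 2 SD, cut at about -4.2 in these data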;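 also: channel flux triggered by added potassium and thallium sulfate stimulus; B-score of peak minus minimum fluorescence over baseline after thallium stimulus; more negative B-score means stronger Kir2.1 block with less thallium influx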
# CHT block – inhibitors of human choline transporter CHT; CHT-expressing cells, membrane potential dye, choline response; stronger effect = lower value; B-score at 10 µM; hit rate 0.86% among 310,000; AID 488975;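 active = B-score over 3 SD under the library average, and starting fluorescence ratio not unusually high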;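 also: choline stimulus applied at its EC90 after an EC20 pre-addition; B-score computed on integrated fluorescence ratio after choline addition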
# Target sequence (Q9GZV3 whole entry, looked up): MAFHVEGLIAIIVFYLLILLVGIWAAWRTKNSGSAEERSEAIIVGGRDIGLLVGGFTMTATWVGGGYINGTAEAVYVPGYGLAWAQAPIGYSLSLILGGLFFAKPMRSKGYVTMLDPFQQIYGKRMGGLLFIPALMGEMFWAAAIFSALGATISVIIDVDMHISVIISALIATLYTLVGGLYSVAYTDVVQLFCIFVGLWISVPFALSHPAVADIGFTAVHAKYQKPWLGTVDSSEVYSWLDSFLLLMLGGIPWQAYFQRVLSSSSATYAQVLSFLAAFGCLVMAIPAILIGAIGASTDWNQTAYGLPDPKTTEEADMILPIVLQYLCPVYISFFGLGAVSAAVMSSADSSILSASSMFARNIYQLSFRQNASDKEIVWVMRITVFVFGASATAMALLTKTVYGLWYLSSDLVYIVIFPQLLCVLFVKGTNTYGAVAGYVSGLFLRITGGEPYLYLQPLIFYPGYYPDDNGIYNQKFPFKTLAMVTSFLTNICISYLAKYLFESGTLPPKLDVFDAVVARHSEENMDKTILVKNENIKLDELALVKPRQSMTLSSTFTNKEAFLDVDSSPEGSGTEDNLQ
# CHT PAM – human CHT allosteric activation | Q9GZV3 | CHT-expressing cells, membrane potential dye, choline EC20; stronger effect = higher value; LV-AA mutant CHT in HEK293 cells | B-score at 10 µM | hit rate 0.49% among 310,000 | AID 488977;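 active = initial fluorescence not abnormally high and integrated response B-score, plate-corrected, over 3 SD above library mean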
# ANO1 activ – mouse TMEM16A channel activation, primary screen; AID 623877; HEK293 TMEM16A/YFP-H148Q/I152L, iodide quench fluorescence; stronger effect = lower value; hit rate 0.3% among 340,000; B-score at 10 µM;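 active = fluorescence-ratio B-score plate-corrected deviation score at least 3 library SD below zero, with starting fluorescence score within 5 deviations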;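 also: channel opened by trigger with iodide after compound preincubation; score built on the fluorescence ratio of max minus min over baseline; more negative score means more quench and so TMEM16A activation or potentiation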
# ANO1 block – blocks the mouse calcium-activated chloride channel TMEM16A; HEK293 TMEM16A/YFP iodide influx fluorescence, ionomycin; Q8BHY3; normalized B-score (activity score, 25-100; higher = stronger inhibition) at 10 µM; hit rate 1.2% among 310,000;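 active = ratio plate-corrected score three or more library SD toward inhibition, starting fluorescence score within five deviations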;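 also: score derived from kinetic fluorescence span divided by baseline fluorescence per well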
# GPR7 antagonist – human neuropeptides B/W receptor 1 antagonism | P48145 | GPR7-expressing cells, fluorescence antagonist assay | inhibition, % at 4.4 µM | hit rate 1.1% among 290,000 | AID 1861; in the data active = inhibition above about 16%, passing the limit was not always enough;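 also: cells stimulated with the agonist NPW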
# hERG ctr – hERG (human) inhibition as Kir2.1 counter-screen. shares compounds with Kir21 block. AID 2236. hit rate 20% among 320. hERG-expressing cells, thallium flux. inhibition, % at 10 µM;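 also: host cells are CHO cells stably expressing hERG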
# KCNK9 spec – tests whether Kir2.1 inhibitors also affect human KCNK9; KCNK9-expressing cells, ion flux inhibition; shares compounds with Kir21 block; hit rate 5% among 320; AID 2329; inhibition, % at 10 µM
# Kir2-1 patch inh – mouse Kir2.1 inward rectifier channel inhibition | shares compounds with Kir21 block | inhibition, % at 25 µM | hit rate 71% among 320 | Kir2.1 cells, automated patch-clamp current inhibition
# Hits are given with their value; n = inactive; x = not tested or not shown; ! = not confirmed by another sample. The list is not random: actives were taken first. Their share in the collection is about 3.7%. Unless noted, no rule for the calls is given here.
SMILES,Kir21 block,CHT block,CHT PAM,ANO1 activ,ANO1 block,GPR7 antagonist,hERG ctr,KCNK9 spec,Kir2-1 patch inh
O=[N+]([O-])c1ccc(Sc2nccn2Cc2ccccc2)c([N+](=O)[O-])c1,-7.2,n,n,n,n,n,n,n,35%
Cc1ccc(S(=O)(=O)NC(C)c2ccccc2)cc1[N+](=O)[O-] (stereo not given),-8,n,n,n,n,n,n,n,30%
CCc1cc2c(CN3CCN(Cc4ccccc4)CC3)cc(=O)oc2cc1O,-6,n,n,n,n,n,n,n,n
OCc1cc(C(O)CNCCCCCCOCCCCc2ccccc2)ccc1O (stereo not given),-5.3,-5.8!,n,n,n,n,n,n,23%
O=C(OC1CCCCC1=O)c1cc(Cl)ccc1[N+](=O)[O-] (stereo not given),n,n,n,n,n,n,x,x,x
COc1cc(OC)c(OC)cc1CNc1cc(C)ccc1OC,-5.8,n,n,n,n,n,n,n,29%
Cc1ccc(NC(=O)CSc2nnc(CCNC(=O)OC(C)(C)C)o2)c(C)c1,n,n,n,n,n,n,x,x,x
CCCC(C(=O)NC1CCCC1)N(C(=O)c1snc(C(N)=O)c1N)c1ccc(F)cc1 (stereo not given),n,x,x,n,x,n,x,x,x
CC(C)Oc1ccccc1NC(=O)CSc1nc2ccccc2c(=O)n1C,-8.9,n,n,n,n,n,n,n,9.9%
COC(=O)c1ccc(/C=N/NC(=O)C2CC(=O)N(c3ccc(OC)cc3)C2)cc1 (stereo not given),n,n,n,n,n,n,x,x,x
COc1ccc(S(=O)(=O)N2CCc3ccccc32)cc1OC,-6.2,n,n,n,n,n,n,n,24%
O=C(Nc1ccc(F)cc1)c1nc(S(=O)(=O)Cc2ccccc2)ncc1Cl,n,n,n,n,n,n,x,x,x
COc1ccc(CCNC(=O)COC(=O)c2cc(=O)[nH]c3ccccc23)cc1,x,x,x,n,x,x,x,x,x
C=CCNc1nc(NCc2ccccc2)c(C#N)c2c1CN(C)CC2,-6.8,n,n,n,n,n,64%,n,1.6%
COc1ccc(CNCc2cccc(Oc3ccccc3)c2)cc1,-14,n,n,n,n,n,n,n,85%
Cc1ccc(OCCNC(=O)c2ccccc2F)cc1,n,n,n,n,n,n,x,x,x
CC(=O)N1CC(C)Sc2ccc(S(=O)(=O)NCc3ccccc3Cl)cc21 (stereo not given),-6.1,n,n,n,n,n,n,n,n
O=[N+]([O-])c1cc(C(F)(F)F)ccc1Sc1nccn1Cc1ccccc1,-8.5,n,n,n,n,n,n,n,7.0%
Cc1ccc(NS(=O)(=O)c2ccc(-c3cnc(C4CC4)o3)cc2)cc1,n,n,n,n,n,n,x,x,x
CC(OC(=O)c1cccc(-n2cnnn2)c1)C(=O)Nc1cccc(Cl)c1 (stereo not given),n,n,n,n,n,x,n,n,n
Cc1cccc(NC(=O)N2CCCC2C(=O)Nc2ccccc2)c1 (stereo not given),n,n,n,n,n,n,x,x,x
O=C1CSC(c2ccc(F)c(F)c2)N1c1ccccc1F (stereo not given),n,n,n,n,n,n,x,x,x
CCC(NC(=O)CCCc1ccccc1)c1ccccc1 (stereo not given),n,n,n,n,n,n,x,x,x
Cc1ccc2nc(Cl)c(CNCc3ccccc3)cc2c1,-12,n,n,n,n,n,n,n,n
COc1ccc(C2Nc3ccccc3C(=O)N2C2CCCCC2)cc1 (stereo not given),n,n,n,n,n,n,x,x,x
SMILES,Kir21 block,CHT block,CHT PAM,ANO1 activ,ANO1 block,GPR7 antagonist,hERG ctr,KCNK9 spec,Kir2-1 patch inh
CN(C)CCOCCOc1ccc(Cl)cc1C(C)(C)C,-6,n,n,n,n,n,47%,n,37%
Clc1ccc(NCc2ccsc2)cc1,n,n,n,x,n,n,x,x,x
CC(NS(=O)(=O)c1ccc(Br)s1)c1ccccc1 (stereo not given),-7.4,n,n,n,n,n,n,n,44%
c1ccc(COc2ccc(OCCCNC3CCCC3)cc2)cc1,-8.8,n,n,n,n,n,47%,n,26%
Cc1cc(NC(=O)Cn2nc(C)c([N+](=O)[O-])c2C)no1,n,n,n,n,n,n,x,x,x
CC(=O)N(CC(C)(C)CC=C(C)C)c1ccccc1,-5.9,n,n,x,n,n,n,n,9.4%
CC(=O)c1cc2c(cc1NC(=O)Cc1c(C)noc1C)OCO2,x,x,x,n,x,x,x,x,x
COc1ccc(OC)c(CN2CCN(CC(=O)Nc3ccccc3C(=O)NC3CC3)CC2)c1,x,x,x,n,x,x,x,x,x
O=C(C(O)c1ccccc1)N1N=C(c2ccccc2)CC1(O)C(F)(F)F (stereo not given),n,n,n,n,n,n,x,x,x
CCC(=O)NC(=S)Nc1ccc(NC(=O)COc2ccc(Cl)c(C)c2)cc1,n,n,n,n,n,n,x,x,x
CSc1ccc(S(=O)(=O)NC(C)c2ccccc2)cc1 (stereo not given),-7.3,n,n,n,n,n,n,n,63%
Cc1ccc(C(=O)N/C(=C\c2ccc(-c3ccc(Br)cc3)o2)C(=O)NCCCN(C)C)cc1,-10,n,n,-8.2,n,n,77%,n,n
CCN(CC(=O)NCc1ccco1)S(=O)(=O)c1ccc(OC)cc1,n,n,n,n,n,x,x,x,x
Cc1csc(SCC(=O)NCc2ccccc2Cl)n1,n,n,n,n,n,n,x,x,x
C=CCn1c(C)nc2c(cnn2-c2ccccc2)c1=O,n,n,n,n,n,n,x,x,x
COc1ccc(CCN2CC(C(=O)OCc3ccccc3Cl)CC2=O)cc1OC (stereo not given),x,x,x,n,x,x,x,x,x
CCOc1cc(S(=O)(=O)NCc2ccc3c(c2)OCO3)c(C)cc1C,-6.6,n,n,n,n,n,n,n,10%
CCN(CC)c1ccc(/C=N\NC(=O)c2cccc3cc[nH]c23)cc1,n,n,n,n,n,n,x,x,x
CN(C)S(=O)(=O)c1cccc(NC(=S)NC2CCCCC2)c1,n,n,n,n,n,n,x,x,x
COCC1CCN(C(=O)c2ccc(OC)c(OC3CCN(C(C)C)CC3)c2)CC1,n,n,n,n,n,n,x,x,x
CCN(c1ccccc1)S(=O)(=O)c1ccc(F)cc1,-6.2,n,n,n,n,n,n,n,37%
Cc1ccn2c(Nc3ccccc3C)c(-c3ccccn3)nc2c1,n,n,n,n,n,n,x,x,x
CCOC(=O)c1cc(CC)sc1NC(=O)COC,n,n,n,n,n,n,x,x,x
